# Laboratory results reported in PubChem BioAssay (NCI).
# The panel holds about 83,000 compounds, 20% with a hit somewhere; the sample as a whole holds those more often.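 Cells were grown in 96-well plates and exposed to the test compound at a single concentration for 48 hours; results are reported as percent growth, with values below 10 considered active.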 A number with no mark means an inactive call. Active and inactive are the calls of the source.
# Tested on: A549/ATCC NSCLC
# Test: NCI-60 one-dose screen, 48 h (100 = growth as untreated, 0 = no growth, -100 = all killed)
# Settings: 10 µM unless noted
row,SMILES,growth [%]
1,O=C1C(Cl)=C(Nc2cccc3ccccc23)C(=O)c2ccccc21,87.9
2,Nc1c(C(=O)Nc2ccccc2)sc2nc3c(cc12)C(=O)CCC3,19.7
3,CCOCCNc1ccc(S(=O)(=O)c2ccc(N)cc2)cc1N,91.5
4,CCCCSc1ncnc2c1ncn2C1CCCCO1 (centres undefined),105
5,CCNCCCn1c2c(c3ccc(Cl)cc3c1=O)C(=O)c1cc(OC)cnc1-2,25.7
6,COc1ccc2nc3ccccc3c(NCc3ccc(C)cc3)c2c1,19.3
7,C=CCOC(=O)C1=C(C)NC2=C(C(=O)CCC2)C1c1ccc(F)cc1 (centres undefined),97.3
8,O=C(O)C(CCc1ccccc1)NCc1ccccc1 (centres undefined),99.7
9,COc1ncnc2[nH]cc(CN3CCN(c4ccc(F)cc4)CC3)c12,96.5
10,O=S(=O)(Cc1ccc(Cl)cc1Cl)c1ccc(Cl)cc1,30.7
11,COc1ccc(-c2nc3ccccc3n3cccc23)cc1,102

# Tested on: 786-0 renal
# Test: as above
# Settings: 10 µM unless noted
row,SMILES,growth
1,CCn1c(Cc2ccccc2Nc2c(Cl)cccc2Cl)nnc1SCC(=O)Nc1cccc(OC)c1,89.8%
2,COc1ccc2nc(C)cc(Sc3nc4ccccc4s3)c2c1,73.8%
3,COc1cnc2c(c1)C(=O)c1c-2n(CCCN2CCN(C)CC2)c(=O)c2cc(Cl)ccc12,21.3%
4,c1cn2cc(-c3ccc4ncn(C5CCCCC5)c4c3)nc(-c3ccc4c(c3)ncn4C3CCCCC3)c2n1,-47.1% (active)
5,CN1C(=O)N(C)C2C1NN=c1s/c(=C\c3ccc(C(F)(F)F)cc3)c(=O)n12 (centres undefined),25.5%
6,CN1C(=O)N(C)C2C1NN=c1s/c(=C\c3ccsc3)c(=O)n12 (centres undefined),47.6%
7,C/C(=N\Nc1ccc([N+](=O)[O-])cn1)c1ccc(N)cc1,99.7%
8,COc1ccccc1/C=N\Nc1ccc([N+](=O)[O-])cn1,105%
9,CCCCCCCCCCCCCCCCCC(=O)[O][Sn]([CH2]CCC)([CH2]CCC)[CH2]CCC,-100% (active)
10,C[C@H](NC(=O)c1snnc1C1CC1)c1c(F)cccc1Cl,112%
11,CC(C)c1cccc(C#N)c1,102%
12,CN1C(=O)N(C)C2C1NN=c1s/c(=C\c3ccc(Br)cc3)c(=O)n12 (centres undefined),30.2%
13,O=C1SCN(Cc2ccccc2)CN1Cc1ccccc1,114%
14,C[N+](C)(C)CC(=O)N/N=C\c1ccco1,102%
15,COc1cc(C2CC(c3ccc(Cl)cc3)=NN2C(C)=O)ccc1Oc1nc2c(c(=O)n(C)c(=O)n2C)n1C (centres undefined),111%
16,CCN1CCN(Cc2ccc(NC(=O)Nc3ccc(-n4ccc5c(NC(=O)c6ccccc6)nccc54)cc3)cc2C(F)(F)F)CC1,-84.6% (active)
17,Nc1nc(N)c2cc(NCc3ccc(Cl)c(Cl)c3)ccc2n1,-89.7% (active)
18,O=c1oc2ccccc2cc1-c1cc(-c2ccc(-c3cc(-c4cc5ccccc5oc4=O)nc(-c4cc5ccccc5oc4=O)c3)cc2)cc(-c2cc3ccccc3oc2=O)n1,107%
19,C=C1C(=O)O[C@H]2[C@H]1CC/C(COC(=O)N[C@@H](Cc1c[nH]c3ccccc13)C(=O)OC)=C\CC[C@@]1(C)O[C@@H]21,-48.6% (active)

row,SMILES,growth
1,COc1cc(OC)c(Cl)cc1N,111%
2,COC(=O)c1ccc2c(c1)nc(-c1cc3ccccc3[nH]c1=O)n2-c1cc(C(C)(C)C)[nH]n1,33.3%
3,Fc1ccc(-c2nc(-c3ccc(-c4nc5ccc(F)cc5[nH]4)cc3)no2)cc1,102%
4,CCCC(CCC)(C(N)=O)C(=O)O,113%
5,CNC(=O)OC1C(O[C@H]2C[C@H]3[C@@H]4CC=C5C[C@@H](O)CC[C@]5(C)[C@H]4CC[C@]3(C)[C@H]2[C@H](C)C(=O)CCC(C)C)OCC(O)C1OC1OCC(O)C(O)C1OC(=O)c1ccc(OC)cc1 (some centres undefined),-14.3% (active)
6,CC(=O)O[C@@H]1CC2C(C)(C)CCCC2(C)C2=C1C(=O)C(C(C)C)=CC2=O (some centres undefined),16%
7,CC(=O)Oc1c(Cl)c(Cl)c(Cl)c(Cl)c1Cl,100%
8,Oc1c(C(Nc2ccccc2Br)c2ccccc2)ccc2cccnc12 (centres undefined),6.91% (active)
9,O=C1C(Cl)=C(Nc2cccc3ccccc23)C(=O)c2ccccc21,90%
10,Nc1c(C(=O)Nc2ccccc2)sc2nc3c(cc12)C(=O)CCC3,36.2%
11,CCOCCNc1ccc(S(=O)(=O)c2ccc(N)cc2)cc1N,108%
12,CCCCSc1ncnc2c1ncn2C1CCCCO1 (centres undefined),97.9%
13,CCNCCCn1c2c(c3ccc(Cl)cc3c1=O)C(=O)c1cc(OC)cnc1-2,-95.4% (active)
14,COc1ccc2nc3ccccc3c(NCc3ccc(C)cc3)c2c1,15.8%
15,C=CCOC(=O)C1=C(C)NC2=C(C(=O)CCC2)C1c1ccc(F)cc1 (centres undefined),99.9%
16,O=C(O)C(CCc1ccccc1)NCc1ccccc1 (centres undefined),100%
17,COc1ncnc2[nH]cc(CN3CCN(c4ccc(F)cc4)CC3)c12,103%
18,O=S(=O)(Cc1ccc(Cl)cc1Cl)c1ccc(Cl)cc1,30.2%
19,COc1ccc(-c2nc3ccccc3n3cccc23)cc1,100%
